Source: PubChem BioAssay AID588405 (Sanford-Burnham Center for Chemical Genomics, 2011)
About 6,200 (1.7%) of roughly 360,000 compounds were called active. The list comes from a sample in which actives are over-represented; it also holds similar structures and randomly drawn compounds. Unmarked numbers belong to inactive results.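 How the source made its calls: active means inhibition of at least 50% at 20 µM; inactive means the rest.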

Test: inhibition of PEG-3 promoter activity – cell-based, HeLa, luciferase luminescence, primary screen (AID 588405)
Conditions: HeLa PEG-Prom luciferase reporter, overnight, at 20 µM, hits give high values

Row | Compound | inhibition
1 | CN1C(=O)c2ccccc2C(C(=O)NCCCN2CCCC2)C1c1c[nH]c2ccccc12 (centres undefined) | -1.25%
2 | CC1(C(=O)NCc2cccc3ccccc23)CCN1Cc1ccc(-c2ccccc2)o1 (centres undefined) | 21.9%
3 | Cc1ccc(CS(=O)(=O)c2ncc(Cl)c(C(=O)Nc3nnc(C)s3)n2)cc1 | 98.9% (active)
4 | C=CCn1c2c(c3ccccc31)CCC2 | 2.5%
5 | Clc1ccccc1Nc1nc(NCc2cccs2)nc2ccsc12 | 7.17%
6 | Cc1noc(C)c1C(=O)N1CCC1(C)C(=O)NS(=O)(=O)c1ccc(C#N)cc1 (centres undefined) | -15.2%
7 | c1ccc2c(c1)C(=NC1CCCCC1)NC2=NC1CCCCC1 | 101% (active)
8 | CNC(=O)c1ccsc1NC(=O)c1ccc(S(=O)(=O)N2CCc3ccccc32)cc1 | 50.7% (active)
9 | S=C(c1ccc(-c2ccccc2)o1)N1CCCCC1 | -230%
10 | CCOC(=O)c1ccn(S(=O)(=O)c2ccc(C)cc2)c1-c1ccccc1 | -0.12%
11 | CC[C@]12c3[nH]c4ccc(OC)cc4c3CCN1C(=O)C(CC(=O)NCc1ccco1)C[C@@H]2C(=O)N1CCN(C(=O)C2CC2)CC1 (some centres undefined) | -6.85%
12 | COc1ccccc1C(=O)NN1C(=O)C2C3C=CC(O3)C2C1=O (centres undefined) | 17.5%
13 | CCCNC(=O)C1(C)CCCN(Cc2c(C)nn(-c3ccccc3)c2C)C1 (centres undefined) | 5.49%
14 | S=C(NN=Cc1ccccn1)Nc1ccccn1 | -79.6%
15 | COc1ccc(-c2nnc(SC(C)C(=O)NC3CC3)o2)cc1 (centres undefined) | -27.6%
16 | COc1ccc(/C(C)=N/NC(=O)CCC(=O)Nc2ccc(Cl)cc2Cl)c(OC)c1 | -11.2%
17 | COc1ccc(OC)c(C(=O)NC(CC(N)=O)c2ccc(N3CCC(N4CCCCC4)CC3)c([N+](=O)[O-])c2)c1 (centres undefined) | 0.66%
18 | COc1ccc(-c2oc3ncnc(NCCCO)c3c2-c2ccc(OC)cc2)cc1 | 56.5% (active)
19 | C#Cc1ccc(NC(=O)C2(C)CCN2C(=O)Cc2ccc(-c3ccccc3)cc2)cc1 (centres undefined) | 20.8%
20 | O=C(CCS(=O)(=O)c1ccccc1)Nc1nc2c(s1)CCCC2 | -47.1%
21 | Cc1cc(C(C)(C)C)cc(C)c1N | 6.32%
22 | COc1ccc(-c2cc(NC=O)c3ncc(-c4ccccc4)n3c2)cc1OC | 49.4%
23 | CC(=O)Nc1cc(-c2cccc(CO)c2)cn2c(-c3cccc(C(F)(F)F)c3)cnc12 | 19.9%
24 | Cc1ccc(O)c(/C=N/NC(=O)COc2ccc3c(C)cc(=O)oc3c2)c1 | 66.5% (active)
25 | CC1(c2cccc([N+](=O)[O-])c2)CC(C)(C)N(C(=O)c2ccccc2)c2ccccc21 (centres undefined) | 34.9%
26 | COc1ccc(-c2[nH]ncc2CN(C)Cc2cccnc2)c(F)c1 | 9.62%
27 | Cc1csc(=O)n1CC(=O)OCC(=O)N(CC(C)C)c1c(N)n(Cc2ccccc2)c(=O)[nH]c1=O | -11.2%
28 | Cc1cc(Br)cn2c(Cc3ccsc3)c(-c3ccc(C#N)cc3)nc12 | -3.22%
29 | CC1CN(C(=O)CCC(=O)NCCCN2CCC(Cc3ccccc3)CC2)c2cc(Cl)ccc2O1 (centres undefined) | 102% (active)
